PubChem BioAssay AID1159580 (chemical genetic matrix, 2015)
The campaign covered roughly 5,500 compounds. About 2,000 (36%) were called active. Not shown: some 18% with an inconclusive outcome. Rule as the data show it: active = normalized growth mostly below about 0.91 (no sharp cut-off); inconclusive = no clear call, values can overlap the other calls; inactive = mostly above about 0.92. Some of the results follow.

Experiment: chemical genetic growth profiling, strain panel (AID 1159580);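 also: tested at 20 µM; growth read once vehicle control cultures reached saturation at 30 °C; 1 = growth at the plate median or of vehicle wells; lower values mean less growth of the strain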
Conditions: S. cerevisiae deletion strains, growth OD
[1] = locus YHR030C, strain SLT2, stronger effect = lower value
[2] = locus YJL187C, strain SWE1, stronger effect = lower value

Measured: normalized growth

Cc1ncc(CO)c(CO)c1O
inactive: locus YAL021C, strain ccr4, stronger effect = lower value 1.02 | locus YAL026C, strain drs2, stronger effect = lower value 1.02 | locus YAL030W, strain snc1, stronger effect = lower value 1.03 | locus YBL061C, strain skt5, stronger effect = lower value 1.02 | locus YBR009C, strain hhf1, stronger effect = lower value 1.01 | locus YBR023C, strain chs3, stronger effect = lower value 1.03 | locus YBR171W, strain sec66, stronger effect = lower value 1.04 | locus YBR231C, strain swc5, stronger effect = lower value 1.02 | locus YBR279W, strain paf1, stronger effect = lower value 1.01 | locus YCL011C, strain gbp2, stronger effect = lower value 1.02 | locus YCL016C, strain dcc1, stronger effect = lower value 1.01 | locus YCL069W, strain vba3, stronger effect = lower value 1.04 | locus YCR088W, strain abp1, stronger effect = lower value 1.01 | locus YDL005C, strain med2, stronger effect = lower value 1.03 | locus YDL040C, strain nat1, stronger effect = lower value 1.02 | locus YDR001C, strain nth1, stronger effect = lower value 1.03 | locus YDR069C, strain doa4, stronger effect = lower value 1.03 | locus YDR137W, strain rgp1, stronger effect = lower value 1.03 | locus YDR159W, strain sac3, stronger effect = lower value 1 | locus YDR195W, strain ref2 1.03 | locus YDR297W, strain sur2, stronger effect = lower value 1.03 | locus YDR334W, strain swr1, stronger effect = lower value 1.03 | locus YDR335W, strain msn5, stronger effect = lower value 1.02 | locus YDR392W, strain spt3, stronger effect = lower value 1.01 | locus YEL003W, strain gim4, stronger effect = lower value 1.02 | locus YEL037C, strain rad23, stronger effect = lower value 1.02 | locus YEL061C, strain CIN8 (second series), stronger effect = lower value 1.02 | locus YER015W, strain faa2, stronger effect = lower value 1.03 | locus YER016W, strain bim1, stronger effect = lower value 1 | locus YER111C, strain swi4, stronger effect = lower value 1.02 | locus YER155C, strain BEM2 (second series), stronger effect = lower value 1.07 | locus YFR010W, strain ubp6, stronger effect = lower value 1.02 | locus YGL167C, strain pmr1, stronger effect = lower value 1.03 | locus YGL173C, strain kem1, stronger effect = lower value 1.04 | locus YGL227W, strain vid30, stronger effect = lower value 1.02 | locus YGL240W, strain doc1, stronger effect = lower value 1.01 | locus YGL253W, strain hxk2, stronger effect = lower value 1.03 | locus YHR013C, strain ard1, stronger effect = lower value 1.03 | locus YHR027C, strain rpn1, stronger effect = lower value 1.02 | [1] 0.956 | locus YHR079C, strain IRE1, stronger effect = lower value 0.98 | locus YHR142W, strain chs7, stronger effect = lower value 1.02 | locus YJL092W, strain hpr5, stronger effect = lower value 1.01 | locus YJL095W, strain BCK1 (second series), stronger effect = lower value 1.02 | locus YJL095W, strain BCK1, stronger effect = lower value 0.973 | locus YJL115W, strain asf1, stronger effect = lower value 1.03 | locus YJL129C, strain trk1, stronger effect = lower value 1.04 | locus YJL154C, strain vps35, stronger effect = lower value 1.03 | locus YJL164C, strain tpk1, stronger effect = lower value 1.01 | locus YJL166W, strain qcr8, stronger effect = lower value 1.02 | [2] 1.03 | locus YJR066W, strain TOR1, stronger effect = lower value 0.911 | locus YKL160W, strain elf1, stronger effect = lower value 1.01 | locus YKR026C, strain gcn3, stronger effect = lower value 1.02 | locus YKR091W, strain srl3, stronger effect = lower value 1.02 | locus YLL001W, strain dnm1, stronger effect = lower value 0.999 | locus YLL026W, stronger effect = lower value 1.02 | locus YLL041C, strain sdh2, stronger effect = lower value 1.02 | locus YLR027C, strain aat2, stronger effect = lower value 1.01 | locus YLR113W, strain HOG1, stronger effect = lower value 0.962 | locus YLR221C, strain rsa3, stronger effect = lower value 1 | locus YLR258W, strain gsy2, stronger effect = lower value 1.02 | locus YLR262C, strain YPT6 (second series), stronger effect = lower value 1.04 | locus YLR320W, strain mms22, stronger effect = lower value 1.04 | locus YLR342W, strain FKS1, stronger effect = lower value 1.02 | locus YLR357W, strain rsc2, stronger effect = lower value 1 | locus YLR370C, strain arc18, stronger effect = lower value 1.03 | locus YLR384C, strain iki3, stronger effect = lower value 1.02 | locus YML120C, strain ndi1, stronger effect = lower value 1.02 | locus YMR058W, strain fet3, stronger effect = lower value 1.02 | locus YMR125W, strain sto1, stronger effect = lower value 1.01 | locus YMR129W, stronger effect = lower value 1.02 | locus YMR205C, strain PFK2, stronger effect = lower value 1.05 | locus YMR231W, strain pep5, stronger effect = lower value 1.03 | locus YNL071W, strain lat1, stronger effect = lower value 1.02 | locus YNL183C, strain NPR1, stronger effect = lower value 0.927 | locus YNL209W, strain ssb2, stronger effect = lower value 1.03 | locus YNL248C, strain rpa49, stronger effect = lower value 1.03 | locus YNL322C, strain KRE1 (second series), stronger effect = lower value 1.04 | locus YNR049C, strain mso1, stronger effect = lower value 1.03 | locus YOR001W, strain rrp6, stronger effect = lower value 1.03 | locus YOR070C, strain gyp1, stronger effect = lower value 1.03 | locus YOR080W, strain dia2, stronger effect = lower value 1.04 | locus YOR083W, strain WHI5, stronger effect = lower value 0.975 | locus YOR106W, strain vam3, stronger effect = lower value 1.03 | locus YOR231W, strain MKK1, stronger effect = lower value 0.957 | locus YOR265W, strain rbl2, stronger effect = lower value 1.03 | locus YOR270C, strain vph1, stronger effect = lower value 1.08 | locus YOR290C, strain snf2, stronger effect = lower value 1.02 | locus YPL051W, strain arl3, stronger effect = lower value 1.02 | locus YPL078C, strain atp4, stronger effect = lower value 1.02 | locus YPL106C, strain sse1, stronger effect = lower value 1.04 | locus YPL240C, strain hsp82, stronger effect = lower value 1.04 | locus YPL256C, strain CLN2, stronger effect = lower value 0.975

CC(=O)C1=C(C)Nc2ccccc2S1
inactive: locus YAL013W, strain DEP1, stronger effect = lower value 0.959 | locus YBR229C, strain ROT2, stronger effect = lower value 0.949 | locus YDL101C, strain DUN1, stronger effect = lower value 0.938 | locus YDR150W, strain NUM1, stronger effect = lower value 0.911 | locus YEL061C, strain CIN8, stronger effect = lower value 0.943 | locus YGR078C, strain PAC10, stronger effect = lower value 0.982 | locus YGR229C, strain SMI1, stronger effect = lower value 1.02 | [1] 0.922 | locus YHR087W, strain rtc3, stronger effect = lower value 1.01 | [2] 0.954 | locus YJR075W, strain HOC1, stronger effect = lower value 0.974 | locus YLR039C, strain RIC1, stronger effect = lower value 0.978 | locus YLR058C, strain SHM2 (second series), stronger effect = lower value 0.987 | locus YLR262C, strain YPT6, stronger effect = lower value 1.03 | locus YML094W, strain GIM5, stronger effect = lower value 0.888 | locus YMR219W, strain ESC1, stronger effect = lower value 0.971 | locus YNL153C, strain GIM3, stronger effect = lower value 0.963 | locus YNL298W, strain CLA4 (second series), stronger effect = lower value 0.857 | locus YNL322C, strain KRE1, stronger effect = lower value 1.02 | locus YPL055C, strain LGE1, stronger effect = lower value 0.795
active: locus YLR085C, strain ARP6, stronger effect = lower value 0.622 | locus YMR263W, strain SAP30, stronger effect = lower value 0.852 | locus YNR030W, strain Alg12, stronger effect = lower value 0.804 | locus YPL241C, strain CIN2, stronger effect = lower value 0.849 | locus YPR135W, strain CTF4, stronger effect = lower value 0.623
